Assay outcomes: PubChem BioAssay, several laboratories
A selection: hits, their analogues and other compounds. The true share with any hit is near 0.98%.
RTF Ca sens act – cardiac RTF calcium sensitization; AID 493008; 0.24% of 340,000 active; IANBD-labeled TnC RTF fluorescence at EC20 calcium; 0% EC20 calcium, 100% full calcium; P19429+P45379; activation, % at 7.2 µM;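 active = activation above the mean over all tested compounds plus 3 SD, cut at about 30% in these data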;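 also: rise in fluorescence read as greater calcium sensitivity of cardiac thin filaments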
EBV gp42 block – blocks Epstein-Barr virus glycoprotein 42 binding; Q1HVG2; Fluorescence polarization binding assay, mP read-out; inhibition, % (tested at 21.74 µM); 0.42% of 220,000 active; AID 1085; in the data active = inhibition above about 50%
E coli Lon inh – inhibits E. coli Lon protease. P0A9M0. inhibition, % at 7.94 µM. purified E. coli Lon protease, fluorescence polarization. 0.42% of 360,000 active; in the data active = inhibition above about 13%, passing the limit was not always enough
Target sequence (P0A9M0 whole entry, looked up): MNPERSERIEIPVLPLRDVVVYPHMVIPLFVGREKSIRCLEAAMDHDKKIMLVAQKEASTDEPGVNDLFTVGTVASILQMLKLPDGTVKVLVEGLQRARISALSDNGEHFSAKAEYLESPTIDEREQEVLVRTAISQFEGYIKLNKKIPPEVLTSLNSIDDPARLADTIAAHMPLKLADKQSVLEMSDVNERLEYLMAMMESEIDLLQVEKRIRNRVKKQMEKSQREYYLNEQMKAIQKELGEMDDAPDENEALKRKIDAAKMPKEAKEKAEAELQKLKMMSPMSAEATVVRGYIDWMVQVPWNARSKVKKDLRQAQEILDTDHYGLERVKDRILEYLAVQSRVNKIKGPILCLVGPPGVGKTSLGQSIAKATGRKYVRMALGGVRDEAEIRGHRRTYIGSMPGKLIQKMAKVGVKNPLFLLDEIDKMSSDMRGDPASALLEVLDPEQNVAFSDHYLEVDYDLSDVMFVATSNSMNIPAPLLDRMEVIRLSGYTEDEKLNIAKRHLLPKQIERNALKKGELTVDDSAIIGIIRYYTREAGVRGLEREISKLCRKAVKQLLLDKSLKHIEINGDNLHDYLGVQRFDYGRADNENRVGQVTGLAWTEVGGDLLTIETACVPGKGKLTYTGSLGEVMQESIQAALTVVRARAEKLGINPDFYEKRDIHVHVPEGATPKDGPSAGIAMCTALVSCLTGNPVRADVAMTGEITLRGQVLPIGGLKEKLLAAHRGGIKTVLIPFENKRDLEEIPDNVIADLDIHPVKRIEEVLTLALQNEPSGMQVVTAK
C-LANA FP – KSHV C-LANA DNA binding inhibition; MBP-C-LANA/FAM-LBS DNA binding, fluorescence polarization; inhibition, % at 9 µM; 0.078% of 340,000 active;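 active = highest replicate inhibition at or above 60% at 9 µM, even if other replicates fall short; inactive = all replicates below 60% inhibition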
Keap1-Nrf2 PPI – Keap1-Nrf2 (human) interaction inhibition | 0.15% of 340,000 active | inhibition, % at 9.4 µM | Q14145 | Keap1 Kelch-Nrf2 peptide fluorescence polarization, 1536-well | AID 504523; in the data active = inhibition above about 12%;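 also: human Keap1 Kelch domain with fluorescein labeled Nrf2 9mer peptide probe; higher means more block of Keap1 binding to Nrf2 peptide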
Cardiac RTF inh – cardiac RTF calcium desensitization | P19429+P45379 | inhibition, % at 7.15 µM | IANBD-labeled cardiac RTF, Ca2+ fluorescence | 0.12% of 340,000 active | AID 493244;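 active = inhibition above the mean inhibition of all tested compounds plus 3 SD, cut at about 17% in these data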;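 also: assay run at fixed EC70 calcium of 1.6 mM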
E coli Lon conf – confirmation of E. coli Lon protease inhibitors; 31% of 1,400 active; shares compounds with E coli Lon inh; AID 602230; purified E. coli Lon, fluorescence polarization; inhibition, % at 7.94 µM; in the data active = inhibition above about 16%
Large screens that a line does not name were inactive (follow-up assays come after a bar, where shown); ! = a repeat was not active.

CCOC(=O)C1=C(COC(=O)/C=C/c2cccc(OC)c2OC)NC(=O)NC1C (configuration not stated)	none (no result: EBV gp42 block)
Cc1ccc(N2C=Nc3ccc(C)c4nc(C)cc2c34)cc1	E coli Lon inh 18 | E coli Lon conf inactive
CC1CN(Cc2csc(-c3ccc(Cl)cc3)n2)CC(C)O1 (configuration not stated)	E coli Lon inh 15.2 | E coli Lon conf inactive
CC(=O)c1cccc(NC(=O)Nc2ccc3c(c2)OCO3)c1	none (no result: EBV gp42 block)
Cc1ccc(S(=O)(=O)CNC(=S)c2ccc3ccccc3c2)cc1	E coli Lon inh 20 | E coli Lon conf inactive
COC(CNC(=O)c1ccc(CS(=O)(=O)c2c(Cl)cccc2Cl)o1)OC	none (no result: EBV gp42 block)
CC1Cc2ccccc2N1C(=O)CN1C(=O)NC2(CCCCC2)C1=O (configuration not stated)	none (no result: EBV gp42 block)
CCC(=O)N(Cc1cc2ccc(C)cc2n2nnnc12)C1CCCCC1	none
CC/C(=C\C(=O)c1ccncc1)Nc1ccc(O)cc1	E coli Lon inh 26 | E coli Lon conf inactive
CC(C)C[C@@H](CN1CCC[C@H]1CN1C(=O)C(=O)NC[C@@H]1Cc1ccccc1)N1C[C@H](Cc2ccc(O)cc2)N(CC2CCCCCC2)C(=O)C1=O	E coli Lon inh 11 (no result: RTF Ca sens act, EBV gp42 block, C-LANA FP, Keap1-Nrf2 PPI, Cardiac RTF inh) | E coli Lon conf inactive
CCC(C)(C)n1nnnc1C(C(C)C)N(Cc1ccco1)Cc1cc2cc3c(cc2[nH]c1=O)OCO3 (configuration not stated)	E coli Lon inh 36 | E coli Lon conf 52
Cc1cccc(C(=O)NN2S(=O)(=O)c3ccccc3S2(=O)=O)c1	E coli Lon inh 17 | E coli Lon conf inactive
CC1OC23CCCCC2C(C#N)(C(=N)O3)C1(C#N)C#N (configuration not stated)	none
Cc1ccc(NC(=O)COC(=O)c2ccc(Br)o2)cc1S(=O)(=O)N1CCCCC1	E coli Lon inh 23 (no result: EBV gp42 block) | E coli Lon conf 20
N#CC1(C#N)COC23CCCCC2C1(C#N)C(=N)O3 (configuration not stated)	E coli Lon inh 23, Keap1-Nrf2 PPI 21 | E coli Lon conf inactive
O=C(Nc1ccc(NC(=O)C2CCCN2C(=O)OCc2ccccc2)cc1)c1ccco1 (configuration not stated)	none
Cc1cc2cc(CCNC(=O)c3ccc(C)c([N+](=O)[O-])c3)c(=O)[nH]c2cc1C	none
CCOc1ccc(C=Nc2cccc3ncccc23)cc1	none
CC(=O)Nc1ccc(NC(=O)CSc2ccc(-c3ccco3)nn2)cc1	E coli Lon inh 17 | E coli Lon conf inactive
O=C(O)CCCC(=O)Nc1ccccc1SCCS(=O)(=O)c1ccc(Cl)cc1	none (no result: EBV gp42 block)
c1cc(-c2ccsc2)n2ccnc2c1	none (no result: RTF Ca sens act, EBV gp42 block, C-LANA FP, Keap1-Nrf2 PPI, Cardiac RTF inh)
CCN(CC)S(=O)(=O)c1ccc(N2CC(C(=O)NCCc3c[nH]c4ccccc34)CC2=O)cc1 (configuration not stated)	none (no result: EBV gp42 block, C-LANA FP, Keap1-Nrf2 PPI)
CC1(C)CC=C(NNC(=O)c2cccnc2)C(=O)C1	E coli Lon inh 21 | E coli Lon conf inactive
CCC(C)(C)n1nnnc1C(C(C)C)N(Cc1cccnc1)Cc1ccco1 (configuration not stated)	none
COc1ccc(NC(=O)Nc2nccs2)cc1	E coli Lon inh 16 | E coli Lon conf inactive
Cc1[nH]c2ccccc2c1/C=N/NC(=O)c1cccc(F)c1	E coli Lon inh 31 | E coli Lon conf inactive
Cc1c(N/C(=N/S(=O)(=O)c2cc([N+](=O)[O-])ccc2Cl)c2ccccc2)c(=O)n(-c2ccccc2)n1C	E coli Lon inh 18.7 | E coli Lon conf inactive
CCN1CCN(Cc2ccc(NC(=O)c3ccc(C)c(NC(=O)c4cccc5[nH]ccc45)c3)cc2C(F)(F)F)CC1	E coli Lon inh 12.8! | E coli Lon conf inactive
COCCn1c(N)c(N(Cc2ccccc2)C(=O)C2=COCCO2)c(=O)[nH]c1=O	E coli Lon inh 29 (no result: EBV gp42 block) | E coli Lon conf inactive
CN(C)C(=O)c1cnc(Cc2c[nH]c3ccccc23)c(I)c1	none (no result: RTF Ca sens act, EBV gp42 block, C-LANA FP, Keap1-Nrf2 PPI, Cardiac RTF inh)
COc1ccc(OC)c(S(=O)(=O)N2CCC(C(=O)NCC3CCCO3)CC2)c1 (configuration not stated)	E coli Lon inh 32 | E coli Lon conf inactive
CCCCc1nc2cc(C(=O)N3CCN(c4cnccn4)CC3)ccc2o1	E coli Lon inh 85 (no result: EBV gp42 block) | E coli Lon conf inactive
Cc1[nH]c(=O)c(C#N)c2c1COC(C)(C)C2	none
CCOC(=O)c1[nH]c(C)c(C)c1C	E coli Lon inh 51 | E coli Lon conf inactive
O=c1c(/C=C(\O)c2ccc(F)cc2)nc2ccccc2n1-c1ccccc1	RTF Ca sens act 51, E coli Lon inh active | E coli Lon conf inactive
COc1ccccc1CNc1nc(Nc2ccccc2-n2cccn2)c2sccc2n1	none (no result: RTF Ca sens act, EBV gp42 block, C-LANA FP, Keap1-Nrf2 PPI, Cardiac RTF inh)
Cn1nc(-c2ccccc2)c(N2CCCCC2)cc1=O	none (no result: C-LANA FP, Keap1-Nrf2 PPI)
CC(C)(C)NC(=O)NC(=O)CN1CCc2ccccc21	none
COc1cc2c(cc1OC)-c1cc3ccc4c(c3c[n+]1CC2)OCO4	RTF Ca sens act 54, EBV gp42 block 126, E coli Lon inh 156 | E coli Lon conf 106
CC(C)c1ccc(Nc2nc(N3CCOCC3)nc(N3CCOCC3)n2)cc1	none (no result: RTF Ca sens act, EBV gp42 block, C-LANA FP, Keap1-Nrf2 PPI, Cardiac RTF inh)
N#C/C(=C\c1ccc(-c2ccc(F)cc2)o1)C(=O)Nc1nc(-c2cccs2)cs1	none
CC1=NN(C(N)=S)C(=O)C1N=Nc1ccccc1O (configuration not stated)	E coli Lon inh 19 (no result: EBV gp42 block) | E coli Lon conf 26
COc1ccc2c(c1)[C@H]1[C@H](CO2)[C@H](c2ccccc2)[C@]2(C)C(=O)N(CC3CCCO3)CC(=O)N12 (some centres not stated)	none (no result: EBV gp42 block)
COc1ccc(NC(C)=O)cc1NC(=O)CSc1nnc(-c2ccncc2)n1C	none
Cn1cnnc1SCC(=O)Nc1ccc2ccccc2c1	E coli Lon inh 14 (no result: EBV gp42 block) | E coli Lon conf inactive
C=CCn1c(SCC(=O)N(C(C)CC)C2CCS(=O)(=O)C2)nc2ccccc2c1=O (configuration not stated)	none (no result: EBV gp42 block)
CC(=O)c1cccc(NC(=O)COC(=O)CCc2ccc(S(=O)(=O)N3CCOCC3)cc2)c1	none
Cn1c(NC2CCCCC2)cc(=O)n(C)c1=O	E coli Lon inh 27 (no result: EBV gp42 block) | E coli Lon conf inactive
O=c1[nH]c2ccccc2nc1/C=C/c1ccccc1	E coli Lon inh 14 | E coli Lon conf inactive
O=C(COc1ccc(F)cc1Cl)NC1CCCCCC1	E coli Lon inh 160 (no result: EBV gp42 block) | E coli Lon conf inactive
CCCCn1c(NC(C)=O)c(C#N)c2nc3ccccc3nc21	E coli Lon inh 22.7 | E coli Lon conf inactive
Cc1ccc(NC(=O)CSc2nnc(-c3ccco3)c(-c3ccco3)n2)cc1	E coli Lon inh 161 | E coli Lon conf inactive
COc1ccc2[nH]c(=O)c(CN(CCc3ccccc3)C(C)=O)cc2c1	none
CCOc1ccc(/C(O)=C2/C(=O)C(=O)N(c3ccccn3)C2c2ccc(C)cc2)c(C)c1 (configuration not stated)	E coli Lon inh 26 (no result: EBV gp42 block) | E coli Lon conf inactive
CCCC1OC23CCCCC2C(C#N)(C(=N)O3)C1(C#N)C#N (configuration not stated)	none
COC(=O)c1ccccc1NC(=S)NC(=O)c1ccc(C)cc1	none
